Shown is part of a subset that was picked to be rich in hits.
Pf Dd2 growth: Plasmodium falciparum Dd2 growth inhibition | P. falciparum Dd2 growth, SYBR Green, 72 h | Potency, µM (top dose mostly 28.9 µM), for the others: at the top dose activity, negative = inhibition, hits mostly inhibitors | actives 4.3% (n = 120,000); active = well fitted inhibition curve with a large enough effect;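 also: plate controls were DMSO vehicle for no effect and reference drug for full effect; nearly all actives have a fitted effect of over 65% in size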
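Readout: SYBR Green fluorescence, 485 nm excitation, 535 nm emission, after ~16 h lysis at 37C. Before that, Dd2-infected red cells (2.5% hematocrit) grew 72 h with compound, 29 uM top final concentration.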
An asterisk follows results filed as active; i = inactive; [ ] = another dose, or the depositor's remark. Potency is read from the fitted curve at half-maximal effect.

SMILES	Pf Dd2 growth
COc1ccc(NC(=O)[C@@H]2C[C@@H](c3ccc(F)cc3)N([S+](=O)([O-])c3ccccc3)C2)cc1	8.9µM*
Cn1nccc1CN1CCCC2(CN[S+](=O)([O-])c3ccccc3N2)C1 (centres undefined)	-11%
CCOc1ccc(NC(=O)C(NS(=O)(=O)c2cccc3nsnc23)c2ccccc2)cc1 (centres undefined)	22%
O=C(CCn1ccn2nc3c(c2c1=O)CCCC3)NCCCc1ccccc1	-19%
O=C(Nc1ccc2oc(-c3ccccc3)nc2c1)c1ccc2ccccc2c1	18%
O=C(c1ccsc1)N1CCC2(CC1)CN(C1CCC1)CC2CO (centres undefined)	i
CC1(Cc2ccc3c(c2)OCO3)CCCN(CC(=O)NCc2ccco2)C1 (centres undefined)	-20%
Cc1cnc(CC2CCN(S(=O)(=O)Cc3ccccc3)C2)n1C(C)C (centres undefined)	4.5µM*
O=C(c1ccc(C(F)(F)F)cc1)N1CCCC2(CN[S+](=O)([O-])c3ccccc3N2)C1 (centres undefined)	i
FC(F)(F)c1ccc(CN2CC[C@H](c3nnc(-c4ccccc4)o3)C2)cc1	i
COc1cc(Cl)ccc1C(=O)N1C[C@@H](F)C[C@H]1C(=O)N1CCCCC1	13%
O=C(Nc1ccc2oc(-c3ccccc3F)nc2c1)c1ccccc1Cl	4µM*
COc1ccc(-c2cc([C@H]3CN4CC[C@H]3C[C@@H]4CNC(=O)c3ccco3)n(C)n2)cc1	-14%[44.1 µM]
CCc1ccc(CNC(=O)CCc2conc2-c2cccc(C)c2)cc1	-9%
COCCN1C(=O)[C@H]2CN(Cc3ccc(C)cc3C)C[C@H]2C1=O	-16%
O=C(C1CCCN(c2cnn(Cc3ccccc3)c(=O)c2)C1)N1CCCC1 (centres undefined)	i
CCOc1ccccc1CN1CCN(Cc2nccn2CC)CC1CCO (centres undefined)	i
c1ccc(CCc2nc3nccc(-c4ccco4)n3n2)cc1	-10%
CC(C)NC(=O)N1CCC2(CC1)CC(N1CCOCC1)CCO2 (centres undefined)	4%
CC(C)NC(=O)C1c2ccccc2C(=O)N(C2CCCC2)C12CCCC2 (centres undefined)	11%
CCn1cc(S(=O)(=O)N2CCC(N3C(=O)C(OC)C34CCOCC4)CC2)cn1 (centres undefined)	11%
CCc1nc2c(c(-c3ccc(OC)cc3)n1)CCN(C(=O)c1ccc(OC)cc1)CC2	28%
CCOC(=O)c1cccc(NC(=O)N2CC[C@@H](CC(=O)N3CCOCC3)[C@@H](CC)C2)c1	-11%[44.1 µM]
CN(C)C(=O)C1CN(C(=O)C2CCCCC2)CC12CCOCC2 (centres undefined)	5%
CC(=O)NCCCC(=O)N1Cc2ccccc2OC2(CCN(C(=O)N(C)C)CC2)C1	-4%
SMILES	Pf Dd2 growth
O=C(Cc1c[nH]c2ncc(-c3ccccc3)cc12)Nc1cccnc1	-29%[44.1 µM]
CC(C)(C)CC(=O)N[C@H]1C[C@H]2C(=O)Nc3cc(Cl)ccc3C(=O)N2C1	3%[44.1 µM]
Cn1cc(-c2cnc3[nH]cc(CC(=O)NCc4ccncc4)c3c2)cn1	4µM*
CCn1ccc(C(=O)N2CCC(c3cc(Cc4ccccc4)[nH]n3)CC2)n1	-16%
Cn1cccc1CN1CCC2(CC1)C(=O)NCN2Cc1ccc(Cl)cc1	1%
CC(C)(C)OC(=O)N1CCC(c2c(C(=O)NCCN3CCC(Cc4ccccc4)CC3)cnn2-c2ccc(F)cc2)CC1	1.6µM*
CN(C)C(=O)c1ccnc2[nH]ccc12	15%[44.1 µM]
CCC(C)C(=O)NCc1cc2c(nc1OC)CN(CCc1ccccn1)C2=O (centres undefined)	-17%
COc1ccc(CNC(=O)C(=O)NCC(c2ccc3c(c2)OCO3)N2CCOCC2)cc1 (centres undefined)	-5%
COc1ccc(C(=O)N2CC(=O)Nc3ccc(Br)cc3C2c2ccc(F)cc2)cc1OC (centres undefined)	-24%
CCn1nc(C)c(CNC(=O)C2CCN(C(=O)N3CC4CC(C3)[C@H]3CCCC(=O)N3C4)CC2)c1C (some centres undefined)	-1%
COc1cccc(C(=O)N2CCCC(c3nn(-c4ccc(Cl)cc4)c(=O)[nH]3)C2)c1 (centres undefined)	-21%
COc1ccc(CN[C@H](C)c2onc(C)c2C(=O)O)cc1	-22%[44.1 µM]
COc1ccc(C(=O)/C=C/c2cn(CC(O)CN3CCc4ccccc43)c3ccccc23)cc1 (centres undefined)	-3%
COc1ccc(Cl)cc1NC(=O)c1cc2nc(-c3ccc(C)cc3)cc(C(F)(F)F)n2n1	19%
CCC(CC)C(=O)N1CCC(N2C(=O)CCC2C(=O)NCc2ccccc2)CC1 (centres undefined)	-13%
CCOC(=O)c1cnc2ccc(Br)cc2c1NCCN1CCOCC1	i
Fc1cccc(-c2nnn3c2nc(NCCc2ccccc2)c2ccccc23)c1	19%
COc1ccc(CNC[C@H]2C[C@@H]3CCN2C[C@@H]3c2cc(-c3ccc(F)cc3)nn2C)cc1	13µM*
COc1cccc(CNC(=O)CC2C(=O)NCCN2CC(C)C)c1OC (centres undefined)	-23%
Cc1cn2nc(C(=O)N3CCC(NC(=O)c4cccc(Cl)c4)CC3)cc2c(=O)[nH]1	i
COC(=O)CNC(=O)c1nc(-c2ccc(Cl)nc2)c2cnccn12	10%
Cc1cc(C)n(CCC(=O)NCC23CCCC=C2N(CC2CC2)C(=O)CC3)n1 (centres undefined)	-20%
COc1ccc(CN2CCC3(C2)NC(=O)c2ccccc2CO3)cc1 (centres undefined)	-16%
O=C(Cc1c[nH]c2ncc(-c3cccnc3)cc12)NCc1ccccc1	5.6µM*
SMILES	Pf Dd2 growth
CCc1ccc(C(=O)N2CCN(C(=O)c3nnn4c3COC(c3ccc(Cl)cc3)C4)CC2)cc1 (centres undefined)	i
CCC(=O)Nc1cccc(C2OC(=O)N(Cc3ccc(C)cc3)C2C(=O)NCCOC)c1 (centres undefined)	i
CC(NC(=O)Cn1c(-c2cccs2)cc2cc(F)ccc21)c1ccccc1 (centres undefined)	1.1µM*
COc1ccc(-c2cc(N3CCCN(C(=O)c4ccc(C)nc4)CC3)n[nH]2)cc1	i
CC(C)CCNC(=O)c1ccc(-c2nnc3ccc(NC(=O)C4CCC4)cn23)cc1	2.8µM*
CCN1C(=O)c2ccccc2S(=O)c2ccc(C(=O)N3CCN(c4ccccc4)CC3)cc21 (centres undefined)	i
COCCNC(=O)[C@H]1CN2CCC1C[C@@H]2Cn1cc(-c2cccc(N)c2)nn1 (some centres undefined)	-9%[44.1 µM]
CCOC(=O)C1CCCN(C(=O)c2ccc3c(c2)N(Cc2ccc(Cl)cc2)C(=O)c2ccccc2S3=O)C1 (centres undefined)	11µM*
Cc1nc2cccnc2n1CC1CCCN(S(=O)(=O)c2ccc3c(c2)CCC3)C1 (centres undefined)	-28%
CC(C)NC(=O)NC[C@H]1C[C@@H]2CCN1C[C@@H]2c1cc(-c2ccc3ccccc3c2)nn1C	6.3µM*
CCc1ccc(NS(=O)(=O)c2ccc3[nH]c4c(c3c2)CCCCCC4)cc1	14%
COc1ccc(Cl)cc1C(=O)NC1CCN(C(=O)c2cc3c(=O)[nH]c(C)cn3n2)CC1	5µM*
COc1ccccc1C(=O)CC1(O)C(=O)N(CC(N)=O)c2ccccc21 (centres undefined)	20%
COc1ccc(-c2cc([C@H]3CN4CC[C@H]3C[C@@H]4CN)nc(C)n2)cc1OC	11µM*
c1ccc(C(CNc2nccc(-c3ccncc3)n2)N2CCOCC2)nc1 (centres undefined)	2%
CC1(C)[C@H]2CC[C@@H](CNC(=O)c3cccc(Br)c3)[C@@H]1C2	11µM*

Screens (PubChem BioAssay)
